PubChem BioAssay (EPA / NIEHS)
The source made the active and inactive calls. The calls were made as follows: active = hit-call score of the fitted dose curve at least 0.9, where 1 is the maximum; inconclusive = response in the unintended direction; inactive = score below 0.9.

Test system: Thyroperoxidase (TPO), gene 54314
Assay: CCTE_Simmons_AUR_rTPO: CCTE's Amplex UltraRed Assay for Thyroperoxidase (TPO) Inhibition, Simmons Lab (AID 2283662);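 also: potency for loss of signal meaning inhibition of peroxidase activity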
Summary of the method: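 Endpoint is decreased Amplex UltraRed fluorescence after a 30-min, 37C reaction of rat thyroid microsomes with 300 uM H2O2. Eight test concentrations (5 nM–87.5 uM final) in 0.5% DMSO, three biological replicates each.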

| Structure (SMILES) | AC50 |
| --- | --- |
| c1ccc(OP(Oc2ccccc2)Oc2ccccc2)cc1 | 8.68 µM (active) |
| c1ccc2c(c1)Nc1ccccc1S2 | 15 µM (active) |
| Nc1ccc2ccccc2c1 | 0.34 µM (active) |
| Nc1cc2c3c(c1)C(c1ccccc1)=N[C@@H](NC(=O)c1cccnc1)C(=O)N3CC2 | 23.1 µM (active) |
| CCOP(=S)(OCC)SCSCC | 20.5 µM (active) |
